Experimental data: PubChem BioAssay (NCATS)

Assay: qHTS profiling of the MIPE4 collection as inhibitors of Plasmodium falciparum (3D7) proliferation (AID 743344);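 further: scaled between DMSO vehicle wells and 0.29 µM artemisinin as full inhibition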
Settings: P. falciparum 3D7 in erythrocytes, SYBR Green DNA fluorescence, 72 h; at 9.64 µM (top of the series)
From the text: Plasmodium falciparum is a virulent malarial parasite that kills 1-2 million people worldwide each year. Transmitted by mosquitoes, the sporozoite form of the parasite enters the blood stream to infect hepatocytes, where they become merozoites that infect red blood cells (erythrocytes). Within erythrocytes, merozoites begin a […] cycle of growth and division, after which the parasite is released to infect new red blood cells. Gametocytes, which form within erythrocytes as well, circulate in the bloodstream and are ingested by the mosquito, thereby completing the life cycle. To profile malarial isolates for differential chemical responses and to identify inhibitors of malarial growth, an assay that measures P. falciparum growth and replication within erythrocytes was employed. This assay uses a DNA binding fluorescent dye (SYBR Green) to detect parasite DNA following cell lysis. Because mature erythrocytes lack DNA, only Plasmodium-derived DNA is detected.
The SYBR Green viability assay was adapted from a method described previously (Plouffe et al., 2008). For screening 3 ul culture medium was dispensed into 1536 well black clear bottom plates (Aurora Biotechnologies) using a Multidrop Combi (Thermo Fisher Scientific Inc.), 23 nL compounds in DMSO were added by a pin tool (Kalypsys), and 5 ul of erythrocytes infected with P. falciparum (0.3% parasitemia, 2.5% hematocrit final concentration) were added. The plates were incubated at 37 C in a humidified incubator in 5% CO2 for 72 h, and 2 ul lysis buffer (20 mM Tris HCl, 10 mM EDTA, 0.16% saponin, 1.6% triton X, 10X SYBR Green I supplied as 10,000X […] by Invitrogen) was added to each well. The plates were mixed for 25 sec with gentle shaking and incubated overnight at room temperature in the dark. The following morning, fluorescence intensity at 485(14) nm excitation and 535(25) nm emission wavelengths was measured on an EnVision (Perkin Elmer) plate reader. Plate reads were normalized relative to the control inhibitor (0.29 uM artemisinin) and vehicle (DMSO) wells present on each plate and then corrected by an algorithm using vehicle-only control plates at the beginning and end of the compound plate stack.

Row | SMILES | parasite growth, % of DMSO control [%]
1 | CCCCN(CCCC)CCC(O)c1cc2c(Cl)cc(Cl)cc2c2cc(C(F)(F)F)ccc12 (stereo not given) | 7.84

Same assay, conditions: P. falciparum 3D7 in erythrocytes, SYBR Green DNA fluorescence, 72 h; at 28.5 µM

Row | SMILES | parasite growth, % of DMSO control [%]
2 | CCCCN(CCCC)CCC(O)c1cc2c(Cl)cc(Cl)cc2c2cc(C(F)(F)F)ccc12 (stereo not given) | 7.96

Same assay, conditions: P. falciparum 3D7 in erythrocytes, SYBR Green DNA fluorescence, 72 h; at 28.5 µM unless noted

Row | SMILES | parasite growth, % of DMSO control
3 | CC(C)Oc1ccc2c(=O)c(-c3ccccc3)coc2c1 | 75.9%
4 | CC(C)c1ccc2c(c1)c(SC(C)(C)C)c(CC(C)(C)C(=O)O)n2Cc1ccc(Cl)cc1 | 21.7%
5 | Cc1nc(Nc2ncc(C(=O)Nc3c(C)cccc3Cl)s2)cc(N2CCN(CCO)CC2)n1 | 13.5%
6 | CCOC(=O)C(C)Oc1cccc2c(=O)n(CC(=O)Nc3ccc4c(c3)OCCO4)ccc12 (stereo not given) | 72.1%
7 | O=c1c(O)c(-c2cc(O)c(O)c(O)c2)oc2cc(O)cc(O)c12 | 93.5%
8 | COc1cc(C(C)=O)ccc1OCCCN1CCC(c2noc3cc(F)ccc23)CC1 | 29.6%
9 | C[C@H](Cn1cnc2c(N)ncnc21)OCP(=O)(O)O | 171%
10 | O=P(O)(O)C(O)(Cn1ccnc1)P(=O)(O)O | 103% [at 9.64 µM]
11 | CC(C)C[C@H](NC(=O)[C@H](Cc1ccccc1)NC(=O)c1cnccn1)B(O)O | 4.91%
12 | CCc1nc(N)nc(N)c1-c1ccc(Cl)cc1 | 30.2%
13 | O=C(O)CCNC(=O)c1ccc(N=Nc2ccc(O)c(C(=O)O)c2)cc1 | 57.4%
14 | c1cnc2cc3c(cc2n1)C1CNCC3C1 | 94.7%
15 | CN(C)[C@@H](CCOc1cccc2ccccc12)c1ccccc1 | 18.8%
16 | CC(C)(S)[C@@H](N)C(=O)O | 106%
17 | COC(=O)C1=C(C)NC(C)=C(C(=O)OCCCN2CCC(c3ccccc3)(c3ccccc3)CC2)C1c1cccc([N+](=O)[O-])c1 (stereo not given) | 114%
18 | COCCCN1CCC(NC(=O)c2cc(Cl)c(N)c3c2OCC3)CC1 | 28.3%
19 | COc1ccccc1N1CCN(CCN(C(=O)C2CCCCC2)c2ccccn2)CC1 | 57.8%
20 | CCC(C)(Oc1ccc(C2(c3ccc(OC(C)(CC)C(=O)O)cc3)CCCCC2)cc1)C(=O)O (stereo not given) | 100%
21 | Nc1ccn([C@@H]2O[C@H](CO)[C@@H](O)C2O)c(=O)n1 (stereo not given in full) | 89.3%

Row | SMILES | parasite growth, % of DMSO control
22 | CC1=C(C(=O)O)N2C(=O)[C@@H](NC(=O)[C@H](N)C3=CCC=CC3)[C@H]2SC1 | 79.3%
23 | Cc1nccn1CC1CCc2c(c3ccccc3n2C)C1=O (stereo not given) | 89.8%
24 | O=C1CCc2ccc(OCCCCN3CCN(c4cccc(Cl)c4Cl)CC3)cc2N1 | 29.7%
25 | CC1(C)CCC(C)(C)c2cc(NC(=O)c3ccc(C(=O)O)cc3)ccc21 | 23.1%
26 | O=C1c2ccccc2-c2n[nH]c3cccc1c23 | 62.9%
27 | Nc1cc(C(Cl)=C(Cl)Cl)c(S(N)(=O)=O)cc1S(N)(=O)=O | 103%
28 | COc1ccc2cc([C@H](C)C(=O)O)ccc2c1 | 106%
29 | O=C(CCc1ccc(O)cc1)c1c(O)cc(O)cc1O | 10.4%
30 | O=Nc1c(-c2c(O)[nH]c3cc(Br)ccc23)[nH]c2ccccc12 | 2.9%
31 | CC(=O)N1CCN(c2ccc(OC[C@H]3CO[C@](Cn4ccnc4)(c4ccc(Cl)cc4Cl)O3)cc2)CC1 | 10.3%
32 | CC1(C)NC(=O)N(c2ccc([N+](=O)[O-])c(C(F)(F)F)c2)C1=O | 83.6%
33 | C[C@@H](N)C1CCC(C(=O)Nc2ccncc2)CC1 (stereo not given in full) | 85.6%
34 | CCN(CCO)CCCC(C)Nc1ccnc2cc(Cl)ccc12 (stereo not given) | 20.1%
35 | Cc1ccc(C(=O)c2cc(O)c(O)c([N+](=O)[O-])c2)cc1 | 82.6%
36 | NC(=NCc1ccccc1)NC(=O)c1nc(Cl)c(N)nc1N | 103%
37 | N=C(N)c1ccc2cc(OC(=O)c3ccc(N=C(N)N)cc3)ccc2c1 | 6.93%
38 | CNC[C@H](O)c1ccc(O)c(O)c1 | 61.3% [at 57.5 µM]
39 | Cc1cccc(C#Cc2ccccc2)n1 | 23.9%
40 | Cc1cc(Cl)ccc1OCCCC(=O)NO | 34.3%
